PubChem BioAssay
Calls of active or inactive are those of the source.

Legend:
[1] = test system: PRMT1 (protein arginine N-methyltransferase 1); test: small molecules binding arginine methyltransferase PRMT1 – biochemical, small-molecule microarray, 635 nm fluorescence, primary screen (AID 1088); conditions: higher = more signal;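 note: binding of Prmt1 protein to compounds spotted on small-molecule microarray slides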
[2] = growth effects on S. cerevisiae YJM789 – YJM789 clinical isolate, OD600, 24 h, basal, primary screen (AID 1089); conditions: higher = more signal, called active from +8 up or from −8 down;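 note: growth of clinical yeast isolate S. cerevisiae YJM 789 seeded 1000 cells per well; test concentration not given here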
[3] = S. pombe growth modifiers, basal conditions – strain 972, OD600, 24 h, no modulator, primary screen (AID 1090);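 note: basal condition with compound alone and no growth modifier present; test concentration not given here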; conditions: S. pombe 972 growth, higher = more signal, called active from +8 up or from −8 down
[4] = budding yeast growth modifiers under rapamycin – strain BY4716, OD600, 96 h, primary screen (AID 1091); note: test concentration not given here; conditions: S. cerevisiae BY4716 + rapamycin, higher = more signal, called active from +8 up or from −8 down
[5] = molecular target: Torsin-1A-interacting protein 2 (Homo sapiens) (UniProt Q8NFQ8); test: small molecules binding lysate-expressed LULL1 – cell lysate, human LULL1 lysate, 635/667 nm fluorescence, primary screen (AID 1092); conditions: small-molecule microarray, hLULL1 lysate binding, 635 nm fluorescence; higher = more signal;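 note: probe is lysate of COS7 cells overexpressing human LULL1; score merges per-feature 667 nm fluorescence with signal-to-noise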
[6] = optical density change of DRC41 E. coli – strain DRC41, OD650, 24 h, E. coli filamentation project, primary screen (AID 1093);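 note: MC1000 strain lacking acrAB efflux and sulA so SOS filamentation is blocked; test concentration not given here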; conditions: E. coli DRC41 growth, higher = more signal, called active from +8 up or from −8 down
[7] = probe aLefty2 binding to arrayed compounds – biochemical, biotinylated probe, 635/667 nm fluorescence, primary screen (AID 1094); conditions: small-molecule microarray, higher = more signal;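 note: score merges spot fluorescence near 667 nm with spot signal-to-noise ratio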
[8] = test system: Noggin (protein binding on small-molecule microarray); test: small molecules binding Noggin protein – biochemical, 635/667 nm fluorescence, primary screen (AID 1095); conditions: 635 nm fluorescence, higher = more signal;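 note: score merges 667 nm feature fluorescence with signal to noise over triplicate slides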
[9] = molecular target: Neurogenic locus notch homolog protein 3 (Homo sapiens) (UniProt Q9UM47); test: small molecules binding NOTCH3 protein – biochemical, 635/667 nm fluorescence, primary screen (AID 1096); conditions: small-molecule microarray, 635 nm fluorescence, higher = more signal
[10] = probe aEGFR binding to arrayed compounds – biochemical, biotinylated probe, 635/667 nm fluorescence, primary screen (AID 1097); conditions: small-molecule microarray, higher = more signal;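 note: probe is a biotinylated anti-EGFR antibody binding compounds printed on slides; score combines fluorescence near 667 nm and signal to noise of each spot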

Sequence of Neurogenic locus notch homolog protein 3 (Homo sapiens) (Q9UM47 whole entry, looked up): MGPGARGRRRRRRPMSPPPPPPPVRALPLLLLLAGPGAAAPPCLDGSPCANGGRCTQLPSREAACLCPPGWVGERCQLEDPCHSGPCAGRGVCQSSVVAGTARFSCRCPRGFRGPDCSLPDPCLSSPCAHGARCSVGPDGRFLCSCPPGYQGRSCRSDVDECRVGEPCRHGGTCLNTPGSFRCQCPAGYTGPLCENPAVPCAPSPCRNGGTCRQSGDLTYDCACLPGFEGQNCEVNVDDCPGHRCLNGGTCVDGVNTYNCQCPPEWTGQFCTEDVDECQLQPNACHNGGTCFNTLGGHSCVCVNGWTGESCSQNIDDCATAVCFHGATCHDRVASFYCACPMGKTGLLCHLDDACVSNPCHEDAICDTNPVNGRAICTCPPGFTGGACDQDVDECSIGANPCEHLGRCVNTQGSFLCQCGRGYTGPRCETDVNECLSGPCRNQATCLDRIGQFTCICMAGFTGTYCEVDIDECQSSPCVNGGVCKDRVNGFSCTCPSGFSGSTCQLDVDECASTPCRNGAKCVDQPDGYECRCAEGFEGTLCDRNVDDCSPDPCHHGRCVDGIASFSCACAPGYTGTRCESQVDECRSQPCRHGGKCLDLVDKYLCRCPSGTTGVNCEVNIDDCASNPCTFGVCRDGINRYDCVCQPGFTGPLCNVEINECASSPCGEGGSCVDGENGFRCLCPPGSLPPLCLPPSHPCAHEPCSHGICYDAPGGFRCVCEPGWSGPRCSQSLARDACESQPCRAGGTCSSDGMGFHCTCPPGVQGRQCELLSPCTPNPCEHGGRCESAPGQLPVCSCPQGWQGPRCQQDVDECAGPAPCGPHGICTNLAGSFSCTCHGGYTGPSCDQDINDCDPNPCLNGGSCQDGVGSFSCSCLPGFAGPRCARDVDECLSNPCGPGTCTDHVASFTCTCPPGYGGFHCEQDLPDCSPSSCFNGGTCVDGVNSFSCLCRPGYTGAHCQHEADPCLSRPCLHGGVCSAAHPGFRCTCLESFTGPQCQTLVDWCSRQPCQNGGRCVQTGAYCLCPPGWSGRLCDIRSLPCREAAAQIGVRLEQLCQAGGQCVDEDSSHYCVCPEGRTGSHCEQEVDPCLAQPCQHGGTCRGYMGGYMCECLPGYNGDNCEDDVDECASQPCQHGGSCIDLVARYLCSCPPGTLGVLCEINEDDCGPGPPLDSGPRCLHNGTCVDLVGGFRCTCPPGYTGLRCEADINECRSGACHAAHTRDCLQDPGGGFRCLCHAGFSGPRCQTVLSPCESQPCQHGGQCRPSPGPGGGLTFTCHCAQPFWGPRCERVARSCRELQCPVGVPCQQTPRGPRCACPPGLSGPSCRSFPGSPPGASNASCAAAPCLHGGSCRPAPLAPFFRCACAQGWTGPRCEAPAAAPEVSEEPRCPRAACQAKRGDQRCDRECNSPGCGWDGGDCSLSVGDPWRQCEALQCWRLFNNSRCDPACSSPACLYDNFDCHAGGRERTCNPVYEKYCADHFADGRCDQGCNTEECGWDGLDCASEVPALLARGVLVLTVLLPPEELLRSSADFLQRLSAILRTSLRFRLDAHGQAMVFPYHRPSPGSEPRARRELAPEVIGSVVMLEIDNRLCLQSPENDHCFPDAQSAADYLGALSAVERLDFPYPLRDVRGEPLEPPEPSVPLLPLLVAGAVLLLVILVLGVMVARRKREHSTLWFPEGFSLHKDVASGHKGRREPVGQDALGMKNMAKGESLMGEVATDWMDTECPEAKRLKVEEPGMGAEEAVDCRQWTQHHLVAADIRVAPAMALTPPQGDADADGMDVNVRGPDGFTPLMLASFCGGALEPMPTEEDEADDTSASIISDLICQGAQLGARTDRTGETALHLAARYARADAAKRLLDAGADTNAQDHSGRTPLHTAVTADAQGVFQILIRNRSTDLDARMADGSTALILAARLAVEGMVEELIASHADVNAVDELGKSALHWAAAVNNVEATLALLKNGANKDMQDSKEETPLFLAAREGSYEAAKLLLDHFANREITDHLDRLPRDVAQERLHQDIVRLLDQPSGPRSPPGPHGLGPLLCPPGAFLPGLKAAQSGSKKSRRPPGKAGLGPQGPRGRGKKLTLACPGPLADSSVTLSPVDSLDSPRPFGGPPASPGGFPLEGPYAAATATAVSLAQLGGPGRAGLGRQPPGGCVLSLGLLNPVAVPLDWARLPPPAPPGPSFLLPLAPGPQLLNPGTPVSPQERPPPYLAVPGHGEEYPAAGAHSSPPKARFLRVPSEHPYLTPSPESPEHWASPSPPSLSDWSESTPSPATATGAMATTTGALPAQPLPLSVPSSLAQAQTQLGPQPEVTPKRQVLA
Sequence of Torsin-1A-interacting protein 2 (Homo sapiens) (Q8NFQ8 whole entry, looked up): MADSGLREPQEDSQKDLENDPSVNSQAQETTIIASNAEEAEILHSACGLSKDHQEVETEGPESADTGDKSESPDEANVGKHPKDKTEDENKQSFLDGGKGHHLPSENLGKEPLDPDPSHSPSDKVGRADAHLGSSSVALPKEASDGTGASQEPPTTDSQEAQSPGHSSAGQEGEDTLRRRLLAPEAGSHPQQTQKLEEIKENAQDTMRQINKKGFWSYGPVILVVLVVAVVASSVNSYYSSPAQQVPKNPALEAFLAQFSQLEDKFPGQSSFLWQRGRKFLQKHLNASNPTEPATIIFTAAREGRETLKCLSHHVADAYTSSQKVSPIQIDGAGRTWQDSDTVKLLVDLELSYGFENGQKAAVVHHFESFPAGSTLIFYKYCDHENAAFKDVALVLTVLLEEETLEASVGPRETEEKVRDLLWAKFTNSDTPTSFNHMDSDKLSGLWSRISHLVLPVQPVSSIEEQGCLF

| SMILES | composite z-score [1] | z-score [2] | z-score [3] | z-score [4] | composite z-score [5] | z-score [6] | composite z-score [7] | composite z-score [8] | composite z-score [9] | composite z-score [10] |
| --- | --- | --- | --- | --- | --- | --- | --- | --- | --- | --- |
| O=C(O)[C@H](Cc1ccccc1)n1cc(-c2ccccn2)nn1 | 0.427 | 0.445 (inactive) | 1.25 (inactive) | -0.609 (inactive) | 0.524 | -0.631 (inactive) | -0.103 | 0.665 | 0.596 | -0.042 |
| COCCOC(=O)N1C(=O)[C@@]2(c3ccccc31)[C@H](C(=O)N1CCN(c3ncccn3)CC1)[C@H]1C(=O)O[C@H](c3ccccc3)[C@H](c3ccccc3)N1[C@@H]2c1ccc(OCCO)cc1 | 1.56 | 2.53 (inactive) | 1.1 (inactive) | 5.84 (inactive) | 2.56 | 1.75 (inactive) | 0.309 | 0.57 | 0.817 | 0.325 |
| Cc1c(NC(=O)/C(C#N)=C/C=C/c2ccc(N(C)C)cc2)c(=O)n(-c2ccccc2)n1C | 1.55 | -0.0755 (inactive) | -0.544 (inactive) | -0.299 (inactive) | 2.6 | 0.482 (inactive) | 0.647 | 0.586 | 0.739 | 0.118 |
| COC1(C)CN(Cc2ccccc2Br)[C@H](/C=C/c2ccccc2)[C@H](Cc2ccccc2)O1 (stereo not given in full) | -0.355 | -0.0969 (inactive) | 0.239 (inactive) | 0.243 (inactive) | -0.92 | 1.07 (inactive) | -0.231 | -0.391 | -0.789 | -0.159 |
| COC(=O)[C@]1(CCS(=O)(=O)c2ccccc2)N=C(c2ccc(OCCCO)cc2)O[C@@H]1c1ccccc1CN=[N+]=[N-] | 1.54 | 1.6 (inactive) | 1.13 (inactive) | 37 (active) | 3.09 | -0.33 (inactive) | 0.0956 | 0.839 | 0.941 | -0.0972 |
| COC(=O)[C@@]1(Cc2ccc(F)cc2)[C@H]2c3cc(C(=O)N4CCCC4)n(CCc4c[nH]c5ccc(OC)cc45)c3C[C@H]2CN1C(=O)c1ccccc1 | -0.508 | -0.0567 (inactive) | -0.156 (inactive) | 2.07 (inactive) | 3.37 | -0.803 (inactive) | 0.957 | 1.26 | 1.11 | 0.44 |
| CC[C@@H]1[C@H]2C3C(=O)N(CC)C(=O)C3CC(=O)[C@H]2[C@H](c2ccc(C)cc2)N1S(=O)(=O)c1ccc(C)cc1 (stereo not given in full) | 1.09 | 0.0287 (inactive) | 1.15 (inactive) | 1.6 (inactive) | 2.75 | -0.243 (inactive) | -0.203 | 0.712 | 1.12 | -0.0353 |
| C=CC[C@H](OC(=O)Nc1ccc(OC)cc1)c1ccc(O)c2ccccc12 | 1.33 | -23.9 (active) | -19.5 (active) | -1.21 (inactive) | 2.08 | 0.364 (inactive) | 0.054 | 0.578 | 1.06 | -0.0509 |
| C=CCN1C(=O)[C@@]2(O[C@@H](CCn3cc([C@H](O)c4ccccc4)nn3)[C@H]([Si](C)(C)c3ccc(OC)cc3)[C@H]2C)c2ccccc21 | 1.55 | -0.78 (inactive) | -0.0638 (inactive) | 0.307 (inactive) | 1.02 | 1.1 (inactive) | -0.0507 | 0.442 | 1.16 | -0.094 |
| COc1ccc(C#Cc2ccc3c(c2)[C@]2(C(=O)N3)[C@H](C(=O)N3CCc4cc(OC)c(OC)cc4C3)[C@H]3C(=O)O[C@H](c4ccccc4)[C@H](c4ccccc4)N3[C@@H]2c2ccc(O)cc2)cc1 | 1.57 | 1.36 (inactive) | 1.14 (inactive) | 1.91 (inactive) | 2.28 | -0.384 (inactive) | -0.143 | 0.875 | 1.01 | -0.0142 |
| O=C1c2ccccc2[C@@]2(Cc3ccccc3N(C3CC3)C2=O)[C@H](c2ccc(CO)cc2)N1C1CCCCC1 | -0.767 | -0.451 (inactive) | 0.285 (inactive) | -0.728 (inactive) | 1.79 | -0.1 (inactive) | -0.17 | -0.699 | -0.938 | -0.168 |
| C=C(CCCC)/C(=C/C[C@@H](OC(C)=O)c1ccc(CO)o1)c1cc(C(=O)OC)ccc1OC | 1.57 | 0.562 (inactive) | -0.911 (inactive) | 0.28 (inactive) | 2.75 | -0.12 (inactive) | -0.134 | 1.44 | 1.06 | 0.021 |
| C=C(COC)/C(=C/C[C@@H](OC(=O)c1ccncc1)c1ccc(CO)o1)c1cnc2ccccc2c1 | 1.55 | -0.854 (inactive) | 0.536 (inactive) | 0.14 (inactive) | 1.59 | 0.647 (inactive) | -0.112 | 1.88 | 1.02 | -0.0059 |
| O=C1O[C@@H](c2ccccc2)[C@@H](c2ccccc2)N2[C@@H](c3ccccc3OCCO)[C@]3(C(=O)Nc4ccc(C#CCCO)cc43)[C@@H](C(=O)N3CCN(c4ncccn4)CC3)[C@H]12 | 1.55 | 1.75 (inactive) | -0.631 (inactive) | 3.99 (inactive) | 2.93 | 0.935 (inactive) | -0.0708 | 0.207 | 0.59 | -0.0858 |
